From PubChem BioAssay
FXN GAA850 act: increases GAA850 frataxin promoter reporter activity. HEK293 lucGAA850 FXN promoter luciferase reporter, 24 h; percent of 10 µM SAHA response. activation, % at 6 µM. hit rate 0.56% among 360,000. AID 540364;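 active = activation above the average of all compounds screened plus 3 SD, cutoff fixed separately per campaign, cut at about 7.5% in these data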
NR0B1 inh: inhibitors of human orphan nuclear receptor DAX1 (NR0B1). P51843. HEK293 Gal4-DAX1 luciferase reporter, luminescence. inhibition, % at 6.75 µM. hit rate 0.99% among 340,000. AID 504766;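 active = inhibition above the mean over all tested compounds plus 3 SD, cut at about 4.2% in these data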;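 also: inhibition shows as a rise in luminescence from relieved DAX1 repression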
Target sequence (P51843 207-470 limits assumed): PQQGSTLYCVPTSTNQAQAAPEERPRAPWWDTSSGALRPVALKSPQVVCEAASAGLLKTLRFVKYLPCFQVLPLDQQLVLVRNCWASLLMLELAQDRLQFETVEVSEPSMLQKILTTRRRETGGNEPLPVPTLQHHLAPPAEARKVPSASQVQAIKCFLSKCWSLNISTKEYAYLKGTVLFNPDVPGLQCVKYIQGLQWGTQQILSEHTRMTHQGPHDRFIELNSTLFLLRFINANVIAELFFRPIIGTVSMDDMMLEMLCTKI
HSF1 inh: HSF1 inhibition | activity change, negative = inhibition, % at 7.5 µM (by protocol) | AID 2098 | hit rate 0.77% among 300,000 | NIH3T3-HGL HSE-luciferase, MG132-induced, luminescence 8 h; stronger effect = lower value;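 active = more than half of replicate wells show activity change below -50%, luminescence cut by over half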;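 also: luciferase reports HSF-1 transcriptional activity via heat shock element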
AHR act: activates the human aryl hydrocarbon receptor; AHR-responsive luciferase reporter cells, luminescence; activation, % at 5 µM; hit rate 2.5% among 320,000; AID 2796; in the data active = activation above about 47%
HSF-1 act: increases HSF-1 driven luciferase reporter signal; NIH3T3-HGL HSF-1 luciferase reporter, MG132, 8 h; 100% = twice DMSO control signal; activation, % at 9 µM; hit rate 1.7% among 300,000; AID 504408;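 active = mean replicate activation of at least 50% with a set share of replicates each reaching 50%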
Each line names hits and unclear results; the compound was inactive in the other large screens. This is a sample that favours compounds with a hit; in the whole collection about 5.4% have one here.

CCOC(=O)N1CCN(S(=O)(=O)c2ccc(F)c(C(=O)Nc3ccc(C)c(Cl)c3)c2)CC1	none
CN(CCn1ccnc1)Cc1cn(-c2ccccc2)nc1-c1ccc2c(c1)OCO2	AHR act 55
COc1ccc(NC(=S)N2CCN(CCN3C(=O)c4cccc5cccc(c45)C3=O)CC2)cc1	AHR act 97
CC1(C(=O)NS(=O)(=O)c2cccc(F)c2)CCN1C(=O)C1CCCCC1 (stereo not given)	none (no result: NR0B1 inh, HSF1 inh, AHR act, HSF-1 act)
C=CCc1ccc(OCCOc2cccc3ccc(C)nc23)c(OC)c1	none
CCC(=O)N1c2ccc(S(=O)(=O)N3CCN(c4cc(C)ccc4C)CC3)cc2CC1C (stereo not given)	none
CCOc1ccccc1NC(=S)Nc1ccccc1F	none
Cc1ccc(C)c(S(=O)(=O)N2CCN(CC(=O)NC(C)c3ccccc3)CC2)c1 (stereo not given)	none (no result: HSF1 inh, HSF-1 act)
Cc1ccc(C2N(c3ccccc3)C(=S)N3CCCN23)cc1 (stereo not given)	HSF1 inh -82
O=C(Nc1ccccc1Cl)Nc1ccnn1C1CCN(C(=O)C2CCOC2)CC1 (stereo not given)	none (no result: HSF1 inh, AHR act, HSF-1 act)
COc1ccc(Nc2nc(-c3c[nH]c4ccccc34)cs2)cc1	AHR act 76
COc1ccc2c(c1)CC/C(=C\C=C\c1ccccc1OC)C2=O	HSF-1 act 58
COc1ccc(C)cc1NC(=O)C(OC(=O)C1CC1)c1ccccc1 (stereo not given)	AHR act 55
C=CCNCCOCCSc1ccc(Cl)cc1	HSF-1 act 52
Cc1ccc(NC(=O)/C=C/C(=O)O)c([N+](=O)[O-])c1	none
Oc1ccccc1-n1nc2ccc3nonc3c2n1	AHR act 76
COc1ccc2c(c1)-c1nc(/N=C/c3c(O)ccc4ccccc34)sc1CC2	HSF-1 act 63.4 (no result: AHR act)
COc1ccccc1NC(=O)COc1cccc2c1CCNC2=O	none
Cc1sc(NC(=S)Nc2ccc(F)cc2)c(C(N)=O)c1C	AHR act 81
C/C(=N\NC(=S)NC1CCCCC1)c1ccc(Cl)c(Cl)c1	NR0B1 inh 25
COc1ccc(C2CC(c3cccs3)=NN2S(C)(=O)=O)cc1OC (stereo not given)	none (no result: HSF1 inh, HSF-1 act)
CCN(CC)CCCN(Cc1cc2cc3c(cc2[nH]c1=O)OCO3)C(=S)Nc1ccccc1	AHR act 48.7
CCOC(=O)C1(Cc2cccc(Cl)c2)CCCN(C(=O)c2cc(C(C)C)nn2C)C1 (stereo not given)	none
Cc1c(C#N)c(O)n(CCO)c(=O)c1N=Nc1ccccc1	NR0B1 inh 4.4
O=C(Nc1ccc2c(c1)CCC2)c1cccs1	HSF-1 act 55
Cc1ccc(SCCC(=O)N2CCC(C)CC2)cc1	NR0B1 inh 5.7, HSF-1 act 58
COc1ccc(/C=C(/NC(=O)c2ccc(C)cc2)C(=O)N2CCCC2)cc1OC	none
Cc1cc(C)n(CCC(=O)N/N=C/c2ccc(O)cc2)n1	none
COc1ccc(OC)c(/C=C2\SC(N3CCCCC3)=NC2=O)c1	AHR act 74
NS(=O)(=O)c1ccc(NC(=O)CCCCC(=O)Nc2ccc(S(N)(=O)=O)cc2)cc1	NR0B1 inh 4.4
c1ccc2c(c1)ncn2-c1ccc(-c2ccnc(-c3ccncc3)n2)cc1	none
O=C(OCC(=O)N1CCOCC1)c1ccccc1OCc1ccccc1	none (no result: HSF1 inh, HSF-1 act)
Cc1cc(C)nc(SCc2nc3ccccc3n2C)n1	none
CCN(CC(=O)Nc1ccc(OC)cc1)C(=O)Cc1ccc(OC)c(S(=O)(=O)N2CCOCC2)c1	none (no result: HSF1 inh, HSF-1 act)
Cc1sc(NC(=O)c2ccco2)c(CN2CCN(c3ccc(F)cc3)CC2)c1C	HSF-1 act 86.9
CCC(C)c1ccc(NC(=S)NCc2cccs2)cc1 (stereo not given)	none
COc1cc2c(cc1OC)-c1cc(N3CCc4ccccc43)nc(=O)n1CC2	none
N#Cc1c(Cl)c(Cl)c2nnc(-c3ccc(Br)cc3)n2c1Cl	AHR act 55 (no result: FXN GAA850 act, NR0B1 inh)
N#Cc1ccc(-c2ccccc2)nc1SCC(=O)c1cc2ccccc2oc1=O	AHR act 55.2
Cn1nc(C(F)(F)F)cc1-c1ccc(S(N)(=O)=O)s1	NR0B1 inh 5.1
O=C(N/N=C/c1cccc([N+](=O)[O-])c1)c1cc(-c2ccc3c4c(cccc24)CC3)n[nH]1	AHR act 51
O=C(Nc1ccc(OCC(F)(F)C(F)F)c(C(F)(F)F)c1)c1ccccc1O	HSF-1 act 66
